ELG1 repair inh = qHTS screen for small molecules that inhibit ELG1-dependent DNA repair in human embryonic kidney (HEK293T) cells expressing luciferase-tagged ELG1; HEK293T ELG1-luciferase reporter, luminescence, 16 h; DNA damage induced by 5-fluorouridine; Potency, µM (highest dose often 46.1 µM), for the others: at the top dose activity change, negative = inhibition, most hits filed as inhibitors; hit rate 2.3% among 330,000; AID 504467, 2011; also: % is scaled to controls: 0 for no effect and ±100 for the full control effect; nearly all actives have a fitted effect of over 55% in size
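Step one: seed 2,000 cells per well. Step two: pin-transfer compound or DMSO alongside 5-fluorouridine. Step three: incubate 16 hr, 37 °C, 5% CO2. Step four: add ONE-Glo, wait 30 min, read luminescence.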
Rab9 prom act = qHTS Assay for Rab9 Promoter Activators; Huh7 Rab9 promoter-luciferase reporter, luminescence, 24 h; Potency, µM (doses to about 9.22 µM), for the others: at the top dose activation, negative = inhibition, hits mostly activators; hit rate 2.8% among 320,000; AID 485297, 2010; also: % of control where 0% means no effect; nearly all actives have a fitted effect of over 60% in size
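Steps: seed 1500 Huh7 Rab9-luc cells per well, rest 2 h at 37 °C; add compound in DMSO; incubate 24 h; add luciferase reagent, 10 min ambient; read luminescence.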
NPC1 prom act = qHTS Assay for NPC1 Promoter Activators. Huh7 NPC1 promoter luciferase reporter, 24 h. Potency, µM (series often up to 9.22 µM), without a hit: top-dose activation, usual class: activators. hit rate 2.4% among 320,000; also: % of control where 0% means no effect; nearly all actives have a fitted effect of over 60% in size
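Stably transfected Huh7 (NPC1 promoter→luciferase), 1500 cells/well in Opti-MEM + 10% FBS, 2 h settle, then compound 24 h at 37 °C. Luminescence after 10 min with Amplite reagent.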
ELG1 genotox = qHTS screen for small molecules that induce genotoxicity in human embryonic kidney (HEK293T) cells expressing luciferase-tagged ELG1. Potency, µM (doses to about 46 µM), without a hit: at the top dose activity change, positive = activation, most hits filed as activators. HEK293T ELG1-luciferase reporter, luminescence, 16 h. AID 504466, 2011. hit rate 1.3% among 330,000; also: % of control where 0% means no effect; nearly all actives have a fitted effect of over 60% in size
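DMSO vehicle served as control against compound-treated ELG1-luciferase HEK293T cells; exposure lasted 16 hr at 37 °C and 5% CO2, followed by ONE-Glo luminescence detection after 30 min.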
SMN2 splice enh = qHTS Assay for Enhancers of SMN2 Splice Variant Expression | hit rate 2.8% among 210,000 | HEK293 SMN2-luciferase splicing reporter, luminescence, 30-36 h | Potency, µM (highest dose often 46.1 µM), for inactives: at the highest dose activity change, positive = activation, usual class: activators; also: % of control where 0% means no effect; nearly all actives have a fitted effect of over 55% in size
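HEK293 cells carry an SMN2 minigene-luciferase reporter in which exon 7 inclusion puts luciferase in frame. Cells were seeded at 2000 cells/well, attached for 10-12 hours, then exposed to compounds for 30-36 hours at 37C before ONE-Glo luminescence.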
FLuc modulator = qHTS profiling assay for firefly luciferase inhibitor/activator using purifed enzyme and Km concentrations of substrates (counterscreen for miR-21 project). Luciferin 4-monooxygenase (Photinus pyralis), P08659. purified FLuc, Km substrates, luminescence inhibition. Potency, µM (top dose mostly 57.5 µM), for inactives: at the highest dose activity change, negative = inhibition, actives largely listed as inhibitors. hit rate 6.9% among 360,000;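 also: plate controls were vehicle for no effect and reference inhibitor for full effect; nearly all actives have a fitted effect of over 55% in size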
Target sequence (P08659 whole entry, looked up): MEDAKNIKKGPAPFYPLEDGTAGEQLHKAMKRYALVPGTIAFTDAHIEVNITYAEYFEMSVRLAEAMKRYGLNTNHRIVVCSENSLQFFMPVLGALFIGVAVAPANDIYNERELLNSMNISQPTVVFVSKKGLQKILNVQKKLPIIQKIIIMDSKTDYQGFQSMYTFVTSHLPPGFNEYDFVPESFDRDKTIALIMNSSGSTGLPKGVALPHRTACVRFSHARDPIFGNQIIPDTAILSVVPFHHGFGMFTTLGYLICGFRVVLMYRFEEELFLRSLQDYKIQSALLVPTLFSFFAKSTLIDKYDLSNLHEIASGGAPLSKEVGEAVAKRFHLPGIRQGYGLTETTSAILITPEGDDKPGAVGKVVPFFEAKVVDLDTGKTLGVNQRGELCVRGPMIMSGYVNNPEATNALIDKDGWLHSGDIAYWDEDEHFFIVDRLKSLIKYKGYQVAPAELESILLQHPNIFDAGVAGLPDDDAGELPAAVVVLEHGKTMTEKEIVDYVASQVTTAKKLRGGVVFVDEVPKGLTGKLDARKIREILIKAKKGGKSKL
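Biochemical qHTS of compounds, final roughly 60 µM downward over six points, against 10 nM purified firefly luciferase using Km concentrations of substrates (10 uM D-luciferin, 10 uM ATP) in Tris acetate pH 7.5 buffer; luminescence output.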
An asterisk follows results filed as active; [ ] = another dose, or the depositor's remark. Shown are actives, neighbours in structure and some others; about 9.2% of the full set was active somewhere. Calls follow the shape of the dose curve; as a rule, active = well fitted curve in the direction sought with a large enough effect; inconclusive = small, poorly fitted or top-dose-only effect, or another doubt; inactive = no such curve, though single readings can be large; an effect the other way counts as inactive or inconclusive. Potency is read from the fitted curve at half-maximal effect.

What do the screens show for `Cc1ccccc1-c1noc(-c2cc3ccccc3oc2=O)n1`?
FLuc modulator: 1.9µM*

What do the screens show for `Cc1cc(C(=O)COC(=O)C2=COCCO2)c(C)n1-c1cccc(F)c1`?
ELG1 repair inh: inconclusive; Rab9 prom act: 0.562µM*; NPC1 prom act: 1.41µM*; ELG1 genotox: inconclusive; FLuc modulator: 1.9µM*

Results for CCn1cc(C(=O)NCc2ccco2)c(=O)c2cc(S(=O)(=O)N3CC(C)CC(C)C3)ccc21 (stereo not given) ?
ELG1 repair inh: 2.91µM*; Rab9 prom act: 0.0%; NPC1 prom act: -5.3%; ELG1 genotox: -8.1%; SMN2 splice enh: -46.8%; FLuc modulator: -2.9%

How did Cc1onc(-c2ccccc2Cl)c1C(=O)N[C@H]1C(=O)N2[C@H]1SC(C)(C)[C@H]2C(=O)O do in these assays?
SMN2 splice enh: -10.1%[20.6 µM]

Results for O=c1cc(-c2ccncc2)oc2ccccc12 ?
ELG1 repair inh: 9.2µM*; Rab9 prom act: -5.6%; NPC1 prom act: 7.8%; ELG1 genotox: -3.2%; SMN2 splice enh: -10.2%; FLuc modulator: -9.2%

What do the screens show for `CCC(C)NC(=O)Cn1ncc2c(C)n(Cc3ccc(F)cc3)c(C)c2c1=O` (stereo not given)?
SMN2 splice enh: 1.6%; FLuc modulator: -9.6%

How did Fc1cccc(/C=N/N=C/c2cccc(F)c2)c1 do in these assays?
ELG1 repair inh: inconclusive; Rab9 prom act: inconclusive; NPC1 prom act: inconclusive; ELG1 genotox: inconclusive; SMN2 splice enh: 12.9%; FLuc modulator: 2.69µM*

How did COc1cc(/C=N/Nc2ccc(F)cc2F)cc(OC)c1OC do in these assays?
ELG1 repair inh: -27.3%; Rab9 prom act: 2.3%; NPC1 prom act: 0.5%; ELG1 genotox: 13.6%; FLuc modulator: inconclusive

How did O=C(NCCc1ccc(Cl)cc1)c1ccc2c(c1)N(Cc1ccccc1)CCS2 do in these assays?
SMN2 splice enh: inconclusive; FLuc modulator: -18.0%

Results for CCOC(=O)c1c(S(=O)(=O)Nc2ccccc2OCC)c(C)n(C)c1C ?
ELG1 repair inh: 3.7%; Rab9 prom act: 0.2%; NPC1 prom act: 1.6%; ELG1 genotox: 2.0%; FLuc modulator: 0.3%

Results for CCc1ccc(/C=C2\Oc3cc(OC(=O)N4CCOCC4)ccc3C2=O)cc1 ?
ELG1 repair inh: -9.6%; Rab9 prom act: -10.5%; NPC1 prom act: -5.8%; ELG1 genotox: -0.4%; SMN2 splice enh: -47.2%; FLuc modulator: 7.57µM*

Results for O=C(Nc1nnc(C23CC4CC(CC(C4)C2)C3)s1)c1ccco1 ?
ELG1 repair inh: inconclusive; Rab9 prom act: 1.78µM*; NPC1 prom act: 1.78µM*; ELG1 genotox: 1.16µM*; SMN2 splice enh: 16.2%; FLuc modulator: 2.13µM*

How did C=CCn1c(SCC(=O)NC2CCS(=O)(=O)C2)nnc1-c1cc2c(s1)CCC(CC)C2 (stereo not given) do in these assays?
ELG1 repair inh: inconclusive; Rab9 prom act: 24.8%; NPC1 prom act: 20.3%; ELG1 genotox: 10.4%; SMN2 splice enh: 29.2%; FLuc modulator: 10.7µM*

Results for CSc1nc2ccc(Nc3nc(N4CCOCC4)nc(N4CCOCC4)n3)cc2s1 ?
ELG1 repair inh: 5.17µM*; Rab9 prom act: -3.0%; NPC1 prom act: -4.8%; ELG1 genotox: -19.4%; SMN2 splice enh: -4.2%; FLuc modulator: 1.2%

How did COc1ccc(C(=O)OCC(=O)c2ccc(CNC(C)=O)s2)cc1 do in these assays?
ELG1 repair inh: inconclusive; Rab9 prom act: 22.8%; NPC1 prom act: 9.5%; ELG1 genotox: 0.7%; FLuc modulator: 10.7µM*

What do the screens show for `Cc1cccc(-c2nc3ccccc3c(=O)[nH]2)c1`?
ELG1 repair inh: inconclusive; Rab9 prom act: 3.16µM*; NPC1 prom act: 2.82µM*; ELG1 genotox: inconclusive; FLuc modulator: 10.7µM*

How did CC(=O)NCCCNc1ccc([N+](=O)[O-])cc1 do in these assays?
ELG1 repair inh: inconclusive; Rab9 prom act: 15.9%; NPC1 prom act: 15.3%; ELG1 genotox: 2.3%; SMN2 splice enh: inconclusive; FLuc modulator: 19µM*

How did CCOC(=O)C(=CN=C(N)Nc1nc2ccccc2o1)C(=O)OCC do in these assays?
ELG1 repair inh: inconclusive; Rab9 prom act: inconclusive; NPC1 prom act: inconclusive; ELG1 genotox: inconclusive; FLuc modulator: -2.3%

What do the screens show for `Cc1ccccc1-c1noc(-c2cccs2)n1`?
ELG1 repair inh: inconclusive; Rab9 prom act: 2.82µM*; NPC1 prom act: inconclusive; ELG1 genotox: inconclusive; SMN2 splice enh: inconclusive; FLuc modulator: 7.57µM*

What do the screens show for `NS(=O)(=O)c1ccc(NC(=O)Nc2ccc3c(c2)OCO3)cc1`?
ELG1 repair inh: inconclusive; Rab9 prom act: inconclusive; NPC1 prom act: inconclusive; ELG1 genotox: inconclusive; FLuc modulator: 15.1µM*

Results for CS(=O)(=O)c1ccccc1C(=O)Nc1nc2ccccc2[nH]1 ?
ELG1 repair inh: 6.4%; Rab9 prom act: 2.0%; NPC1 prom act: -3.9%; ELG1 genotox: 0.8%; FLuc modulator: -2.6%

Results for O=c1oc2ccccc2c(Nc2ccccc2O)c1[N+](=O)[O-] ?
ELG1 repair inh: 5.4%; Rab9 prom act: 11.1%; NPC1 prom act: -0.5%; ELG1 genotox: 2.2%; FLuc modulator: 0.2%

Results for COc1ccc2oc(=O)cc(CN(C)Cc3ccccc3)c2c1 ?
ELG1 repair inh: -4.3%; Rab9 prom act: -4.2%; NPC1 prom act: -2.5%; ELG1 genotox: -11.3%; FLuc modulator: 3.7%

How did Cc1csc(NC(=O)c2cccc(C)c2C)n1 do in these assays?
ELG1 repair inh: inconclusive; Rab9 prom act: 2.82µM*; NPC1 prom act: 3.16µM*; ELG1 genotox: inconclusive; FLuc modulator: 15.1µM*

How did CC(=O)Nc1nc2c(s1)CCc1ccccc1-2 do in these assays?
ELG1 repair inh: inconclusive; Rab9 prom act: 3.1%; NPC1 prom act: 13.8%; ELG1 genotox: -0.4%[9.26 µM]; FLuc modulator: inconclusive

What do the screens show for `COc1ccc(OCCSc2ncn[nH]2)cc1`?
ELG1 repair inh: inconclusive; Rab9 prom act: inconclusive; NPC1 prom act: inconclusive; ELG1 genotox: 12.6%; FLuc modulator: 13.5µM*

How did CCCCC(=O)Nc1ccc(NCc2ccc(C)s2)cc1 do in these assays?
ELG1 repair inh: -2.9%; Rab9 prom act: -6.2%; NPC1 prom act: 8.8%; ELG1 genotox: 0.4%; FLuc modulator: inconclusive

Results for COc1cc(/C=C/C(=O)OCC(=O)N2CCN(S(=O)(=O)c3ccc(C)cc3C)CC2)ccc1O ?
ELG1 repair inh: 20.6µM*; Rab9 prom act: -2.6%; NPC1 prom act: -0.6%; ELG1 genotox: -5.1%; SMN2 splice enh: 4.8%; FLuc modulator: -0.4%

What do the screens show for `Cc1ccc(C)c(NC(=O)CCc2c(C)nn(-c3ccc(N4CCCC4)nn3)c2C)c1`?
FLuc modulator: 0.2%
